Sampled rows, rich in hits. Any-hit rate of the full collection: about 31%.
PLAP act: human PLAP activation | 96,000 compounds, 1.2% hits | AID 696 | activation fold at 20 µM | P05187 | purified PLAP enzyme, luminescent substrate read-out; stronger effect = higher value; in the data active = activation fold above about 2
CYP2C9 inh: blocks human cytochrome P450 2C9 | P11712 | CYP2C9 Supersomes, luciferin-H conversion, luminescence | inhibition, % at 5 µM | 96,000 compounds, 20% hits;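 active = blocking of liver enzyme CYP2C9 beyond about 50% at 5 µM, limit read from the data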
Target sequence (P11712 whole entry, looked up): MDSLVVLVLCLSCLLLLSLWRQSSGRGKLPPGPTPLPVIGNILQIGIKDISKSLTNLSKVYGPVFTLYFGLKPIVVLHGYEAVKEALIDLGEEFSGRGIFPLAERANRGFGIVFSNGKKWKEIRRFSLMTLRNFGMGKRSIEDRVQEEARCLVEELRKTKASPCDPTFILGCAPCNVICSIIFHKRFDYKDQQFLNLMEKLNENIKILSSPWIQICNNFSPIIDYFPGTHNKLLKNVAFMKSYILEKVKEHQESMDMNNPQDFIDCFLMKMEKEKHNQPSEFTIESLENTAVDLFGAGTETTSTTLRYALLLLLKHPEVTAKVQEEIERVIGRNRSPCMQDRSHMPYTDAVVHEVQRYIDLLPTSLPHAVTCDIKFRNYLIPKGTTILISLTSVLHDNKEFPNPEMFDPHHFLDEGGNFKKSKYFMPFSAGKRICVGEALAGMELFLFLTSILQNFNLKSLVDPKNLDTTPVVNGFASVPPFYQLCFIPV
CYP2C19 activ: cytochrome P450 2C19 (human) activation; P33261; recombinant CYP2C19, luciferin-H EGE luminescence; stronger effect = higher value; 0 = fully inhibited enzyme, 1 = untreated enzyme; activation factor at 5 µM; 96,000 tested, under 10 active;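 active = activation factor of at least 2 at 5 µM in the primary screen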;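 also: 0 = wells with 2.5 mM tranylcypromine and 1 = vehicle-only wells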
CYP2C9 act: activators of human CYP2C9 | AID 1024 | 96,000 compounds, 1.4% hits | activation factor at 5 µM | recombinant CYP2C9, luciferin-H conversion, luminescence; stronger effect = higher value; factor 1 = untreated enzyme, 0 = blocked | P11712;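 active = activation factor of 2 or more for CYP2C9 at a 5 µM dose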;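 also: 0 = sulfaphenazole-blocked wells and 1 = vehicle-only wells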
CYP2C19 inhib: inhibitors of human CYP2C19; P33261; CYP2C19 Supersomes, luciferin-H EGE luminescence, 30 min; inhibition, % at 5 µM; 96,000 compounds, 21% hits; AID 778;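 active = CYP2C19 inhibition above a set limit at 5 µM in the primary screen, cut at about 50% in these data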;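 also: plate controls were negative control wells for no effect and 2.5 mM tranylcypromine positive control for full effect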
Numbers without * were called inactive; / = no result given.

SMILES | PLAP act | CYP2C9 inh | CYP2C19 activ | CYP2C9 act | CYP2C19 inhib
CN1CCN(C(=O)c2ccc3c(c2)N(Cc2ccc(Cl)cc2)C(=O)c2ccccc2S3=O)CC1 (stereo not given) | 1.5 | 15 | 1 | 0.9 | -4
Cc1cccc(-n2c(Cc3cc(=O)[nH]c(=O)[nH]3)nnc2SCC(=O)N2CCCCC2)c1 | 1.4 | -4 | 1.1 | 1 | -14
CN(C)CCNC(=O)CN1C(=O)COc2ccc(C(C)(C)C)cc21 | 1.4 | -2 | 1.1 | 1 | -7
CN(CC(=O)Nc1nccs1)S(=O)(=O)c1ccc(F)cc1 | 0.9 | 45 | 0.3 | 0.6 | 67*
C#CCOC(=O)CCCNc1ccc([N+](=O)[O-])cc1[N+](=O)[O-] | 0.9 | 58* | 0.4 | 0.4 | 62*
CC(=O)c1cccc(NC(=O)N2CCC(c3nnc(SCC(N)=O)n3C)CC2)c1 | 0.9 | -4 | 1 | 1 | 5
O=C(NC1=NCCS1)NC12CC3CC(CC(C3)C1)C2 | 1.2 | 15 | 0.8 | 0.8 | 19
CCCCN(CC)CCCNC(=O)CC1Oc2ccccc2NC1=O (stereo not given) | 0.9 | -16 | 1 | 1.2 | 1
Cc1ccc(C)c(SCC(=O)NCc2ccco2)c1 | 0.9 | 1 | 0.7 | 1 | 31
COc1cc2c(cc1OC)CN(C(=O)C1(c3ccccc3)CC1)CC2 | 1.2 | 54* | 0.6 | 0.5 | 37
CCCCNC(c1ccccc1)c1ccncc1 (stereo not given) | 0.9 | 45 | 0.3 | 0.6 | 70*
CCN(CC)S(=O)(=O)c1ccc(C(=O)Nc2nnc(C(C)C)s2)cc1 | 1 | 19 | 1 | 0.8 | -2
COc1cccc2c1N1C(=O)c3c(C(=O)O)cccc3C1CC2(C)C (stereo not given) | 1 | 70* | 1 | 0.3 | -2
Cn1cc(CNC(=O)COc2ccc(Cl)cc2Cl)cn1 | 1.1 | 2 | 0.1 | 1 | 89*
O=c1c(/C=N/Nc2ccccc2)c(Sc2nnnn2-c2ccccc2)nc2ccccn12 | 0.7 | 72* | 0.5 | 0.3 | 46
Cc1ccc(C)n1-c1ccc(-c2nnc3n2CCCCC3)s1 | 1.6 | 64* | 0.6 | 0.4 | 37
COc1ccc(/C=N/NC(=O)C(Cc2c[nH]c3ccccc23)NC(=O)OCC(C)C)cc1[N+](=O)[O-] (stereo not given) | 1.1 | 24 | 1 | 0.8 | -1
Cc1ccc(C(=O)N2CCN(c3ccc(NC(=O)c4cccnc4)cc3)CC2)cc1 | 1.6 | 74* | 0.7 | 0.3 | 35
Cc1cc2n(n1)C(c1sccc1C)Nc1c(C)cccc1-2 (stereo not given) | 1.1 | 29 | 0.6 | 0.7 | 43
Cc1ccc2c(c1)nnn2C1CCN(CC(=O)N2CCN(c3ccc(F)cc3)CC2)CC1 | 1.7 | 28 | 0.6 | 0.7 | 40
Fc1ccccc1N1CCN(CCCNc2ccc3nncn3n2)CC1 | 0.9 | 2 | 0.6 | 1 | 37
CCCCOc1ncnc2c1[nH]c1ccc(F)cc12 | 0.9 | 29 | 0.7 | 0.7 | 26
COc1ccccc1NC(=O)c1sc2nc(Cc3ccccc3)cc(C(F)(F)F)c2c1N | 1.1 | 22 | 0.8 | 0.8 | 21
Cc1nn(Cc2ccccc2)c(C)c1NC(=O)c1cc(-c2cccs2)on1 | 1 | 63* | 0.7 | 0.4 | 28
COc1ccc(Cl)cc1C(=O)Nc1ccc2c(c1)OCO2 | 1.1 | -232 | 0.4 | 3.3* | 59*
SMILES | PLAP act | CYP2C9 inh | CYP2C19 activ | CYP2C9 act | CYP2C19 inhib
O=C(CCSc1nc(-c2ccco2)cc(C(F)(F)F)n1)NCc1ccccn1 | 1.5 | 69* | 0.2 | 0.3 | 78*
COc1ccc(S(=O)(=O)NC(C)C(=O)Nc2cccc(C(C)=O)c2)cc1 (stereo not given) | 1 | 64* | 0.6 | 0.4 | 42
Cc1cc(-c2nnc(SCC(=O)N3C(C)CCCC3C)o2)no1 (stereo not given) | 1 | 30 | 0.4 | 0.7 | 56*
Cc1cc(C)cc(N=c2c([N+](=O)[O-])nn(-c3cccc(Cl)c3)n2O)c1 | 0.7 | 22 | 0.7 | 0.8 | 25
CCC(=O)NCCc1nc2ccccc2[nH]1 | 0.8 | 2 | 0.8 | 1 | 22
Cc1ccc(S(=O)(=O)Cc2ccc(C(=O)N3CCCC3)o2)cc1 | 0.9 | 19 | 0.4 | 0.8 | 58*
Cc1ccc(NC(=O)C(C)c2ccc(-c3ccccc3)c(F)c2)c(C)c1 (stereo not given) | 1 | 8 | 1 | 0.9 | 4
COc1ccc(CC(=O)Nc2ccc3c(c2)CCC3)cc1OC | 2.1* | -35 | 0.2 | 1.3 | 81*
COc1cc(CC(=O)NCc2ccc3c(c2)OCO3)cc(OC)c1OC | 1 | -11 | 0.3 | 1.1 | 74*
CCc1nc2oc3cc(OC)ccc3c(=O)c2c(=O)n1Cc1ccccc1 | 1.6 | 49 | 0.5 | 0.5 | 53*
CC(C)c1nc2sc3c(c2c(=O)o1)CCCC3 | 1.3 | 66* | 0.5 | 0.3 | 51*
Cc1ccc(C(=O)CSc2nc(C)cc(C)c2C(N)=O)cc1 | 0.9 | 60* | 0.2 | 0.4 | 77*
CCC(C)(C)n1nnnc1C(c1ccc(OC)c(OC)c1)N1CCN(c2ccccc2)CC1 (stereo not given) | 1.7 | 71* | 0.3 | 0.3 | 68*
COc1ccc(CN(CCCN2CCOCC2)C(=O)Nc2ccccc2)cc1OC | 1.4 | 57* | 0.8 | 0.4 | 25
Cc1ccc(N/C=C/C(=O)C(C)(C)C)c(O)c1 | 1.1 | 39 | 0.9 | 0.6 | 14
c1ccc2c(CCNc3ncnc4nc[nH]c34)c[nH]c2c1 | 1.7 | -41 | 0.2 | 1.4 | 83*
Cc1ccccc1OCC(=O)N/N=C/c1cccn1C | 0.9 | -4 | 0.7 | 1 | 29
Cc1cc(C)n(C(=O)Cc2cn3ccsc3n2)n1 | 1 | 5 | 0.8 | 1 | 16
CCN(C(=S)Nc1ccccc1F)C1CCCCC1 | 1 | 13 | 0.6 | 0.9 | 42
CCCN(CC1CC1)S(=O)(=O)c1ccc(S(N)(=O)=O)cc1 | 1.2 | 43 | 0.3 | 0.6 | 66*
Cc1ccc(C2CC(=O)N3CN(Cc4ccco4)CSC3=C2C#N)cc1 (stereo not given) | 1.2 | 47 | 0.7 | 0.5 | 33
Cc1cc(C(=O)NC(C)c2ccncc2)cs1 (stereo not given) | 1.2 | 44 | 0.6 | 0.6 | 39
Cc1cc(NC(=O)CSc2nnc(COc3ccccc3)n2Cc2ccco2)no1 | 0 | 38 | 1 | 0.6 | -2
CCc1nc2ccccc2c(C(=O)OCc2nnc(-c3ccccc3)o2)c1C | 1.2 | 61* | 0.3 | 0.4 | 68*
O=S(=O)(c1ccc(F)cc1)n1ccc(-c2cccc(OCc3c(F)cccc3Cl)c2)n1 | 0.7 | 88* | 0.6 | 0.1 | 36
COc1ccc(OC)c(C2CC(=O)C(C)C(c3cc(OC)ccc3OC)N2)c1 (stereo not given) | 1.7 | 76* | 0.6 | 0.2 | 35
C=CCN(Cc1cccc(OC)c1OC)S(=O)(=O)N(C)C | 1.1 | 20 | 0.7 | 0.8 | 33
COc1ccc(N2CCN(C(=O)c3ccc(C(C)(C)C)cc3)CC2)cc1 | 1.7 | 41 | 0.8 | 0.6 | 20

High-throughput results from PubChem BioAssay.
